# This is a sample that favours compounds with a hit; in the whole collection about 6.5% have one here.
# HCMV inh = qHTS Assay for inhibitors of the human cytomegalovirus (HCMV). 410,000 compounds, 4.5% hits. HFF cells, HCMV-luciferase reporter, 72 h; hits give low values. AID 1259415, 2018. activity change, negative = inhibition, % at 57.5 µM; in the data active = activity change below about -60%; inconclusive = no clear call, values can overlap the other calls; inactive = above about -39%
#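 Human foreskin fibroblasts infected with luciferase-reporter HCMV at MOI 1 PFU/cell, compounds at two doses. Luciferase measured 72 h post infection; normalized to buffer-only basal and Salinomycin (10uM) controls.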
# LASV entry inh = qHTS for Inhibitors of binding or entry into cells for Lassa Virus; Lassa virus pseudotype entry inhibition, cell reporter; 300,000 compounds, 1.2% hits; AID 540256, 2011; Potency, µM (doses to about 37.9 µM), for inactives: at the top dose activity change, negative = inhibition, actives largely listed as inhibitors; calls by dose curve; tested in HEK293 cells; also: potency is read from the fitted curve at half-maximal effect; nearly all actives have a fitted effect of over 50% in size
# Marburg entry inh = qHTS for inhibitors of binding or entry into cells for Marburg Virus; 300,000 compounds, 1.8% hits; Marburg virus pseudotyped entry inhibition, cell reporter; Potency, µM (series often up to 37.8 µM), for inactives: at the top dose activity change, negative = inhibition, actives largely listed as inhibitors; calls by dose curve; tested in HEK293 cells; also: potency is read from the fitted curve at half-maximal effect
# Vaccinia mCherry = qHTS for Stage-Specific Inhibitors of Vaccinia Orthopoxvirus: mCherry Reporter Primary qHTS; Vaccinia virus mCherry reporter infection, fluorescence; Potency, µM (highest dose often 36.5 µM), for the others: at the top dose activity change, negative = inhibition, most hits filed as inhibitors; 310,000 compounds, 0.63% hits; AID 720579, 2013; calls by dose curve; tested in A549 cells; also: potency is read from the fitted curve at half-maximal effect; nearly all actives have a fitted effect of over 35% in size
# Vaccinia Venus = qHTS for Stage-Specific Inhibitors of Vaccinia Orthopoxvirus: Venus Reporter Primary qHTS; Vaccinia virus Venus reporter expression, fluorescence; 330,000 compounds, 0.46% hits; Potency, µM (highest dose often 36.5 µM), without a hit: at the highest dose activity change, negative = inhibition, actives largely listed as inhibitors; calls by dose curve; tested in A549 cells; also: potency is read from the fitted curve at half-maximal effect; nearly all actives have a fitted effect of over 30% in size
# FMDV antiviral = High Throughput Screening for Foot and Mouth Disease Virus Antivirals; FMDV antiviral cell-based qHTS; 410,000 compounds, 1.2% hits; Potency, µM (doses to about 57.9 µM), for inactives: top-dose activity change, negative = inhibition, usual class: inhibitors; calls by dose curve; tested in HEK293T cells; also: read-out not given here; potency is read from the fitted curve at half-maximal effect; nearly all actives have a fitted effect of over 45% in size
# The depositor's hits bear a star; i = inactive; ? = inconclusive; . = no result given; ! = repeats disagree; [ ] = dose if it differs, or a comment. % is scaled to controls: 0 for no effect and ±100 for the full control effect.
SMILES,HCMV inh,LASV entry inh,Marburg entry inh,Vaccinia mCherry,Vaccinia Venus,FMDV antiviral
COc1ccc(OCC2CN(Cc3ccccc3)S(=O)(=O)CCO2)cc1 (stereo not given),-0.8,-0.7%[46.1 µM],.,.,.,.
Cc1cc(C)n(-c2ccc(C(=O)N3CCc4c(cnc(C)c4CNC(=O)c4ccccc4F)C3)cc2)n1,.,.,.,-14.1%,-6.3%,-11.1%
Cc1cc(NC(=O)CCl)no1,-81.8*,?,?,?,?,?
Cc1cccc2nc(-c3cccnc3)c(Nc3ccc(C(C)C)cc3)n12,-83.0*,?,?,?,?,28.2µM*
COc1cccc(-c2cc(C(=O)NCc3ccccc3)[nH]n2)c1,51.7,7.94µM*,.,-12.7%,-14.1%,49.6%
CC(C)OP(=O)(OC(C)C)/C(C=O)=N\Nc1ccc([N+](=O)[O-])cc1,-90.6*,.,.,.,.,-29.7%
Cc1ccc(-c2csc(N/N=C/c3ccco3)n2)c(C)c1,?,3.26µM*,1.78µM*,-5.9%,1.4%,-6.0%
Cn1cnnc1Sc1ccc(CN2CCOc3ccc(C4=Cc5ccccc5C4)cc3C2)o1,.,.,.,-3.9%,-13.8%,30.4%
CCOC(=O)c1ccc(Nc2c(-c3ccc(O)cc3)nc3nc[nH]n23)cc1,8.8,-22.6%[46.1 µM],.,-7.2%,-6.4%,0.0%
CCCCN(C)C(=O)c1ccc2c(c1)N(Cc1cccc(Cl)c1)C(=O)c1ccccc1S2=O (stereo not given),-81.4*,?,.,-15.6%,-12.3%,-8.5%
Cc1ccc(/C(=N\O)c2oc3c(C)c4oc(=O)cc(C)c4cc3c2C)cc1,-2.0,0.366µM*,2.91µM*,?,?,?
Cn1c(=O)c(CCc2ccccc2)nc2cnc(Oc3ccccc3)nc21,.,.,.,.,.,15.4%
COc1ccc(Nc2cc3[nH]c(-c4ccc(C(=O)N(C)C)cc4)cc3cn2)c(OC)c1,38.1,.,.,.,.,.
CCc1ccccc1NC(=O)C(=O)NCCc1sc(-c2cccc(F)c2)nc1C,2.6,12.7%[46.1 µM],.,-20.2%,-5.9%,-9.2%
O=C(Nc1ccc(-n2ccc(C(F)(F)F)n2)cc1)Nc1cccc(Cl)c1,-84.3*,.,.,.,.,.
COc1ccc(C(=O)NC(C)CCc2ccccc2)cc1[N+](=O)[O-] (stereo not given),-5.9,-5.8%,-12.8%,-23.8%,-19.8%,-23.9%
O=C(CN(CC(=O)NCc1ccccc1)CC(=O)NCc1ccccc1)NCc1ccccc1,-3.2,.,.,.,.,.
Cc1cccc2nc(-c3cccnc3)c(NCCC(C)C)n12,-30.1,-5.3%,15.4%,-16.3%,-18.1%,-25.8%
C(=Nc1ccc(/C=C/c2ccnc3ccccc23)cc1)c1ccc2c(c1)OCO2,.,.,.,-1.1%,-8.8%,.
CCN1/C(=C\C=C2\C(=O)N(c3ccccc3)C(=S)N2C)Sc2ccccc21,-63.6*,?,15.0%[46.1 µM],-10.2%,2.3%,?
O=C(NCc1cccs1)C(=O)c1cn(CC(=O)N2CCOCC2)c2ccccc12,-95.5*,10.9%,0.7%[46.1 µM],i,-6.7%,7.7%
C[C@]12CC[C@@H]3c4ccc(O)cc4C[C@@H](CCCCCCCCCS(=O)CCCC(F)(F)C(F)(F)F)[C@H]3[C@@H]1CC[C@@H]2O (stereo not given in full),.,3.26µM*,?,.,.,.
CCOc1cc(C(=O)CSc2nnc(CNc3ccc(Cl)cc3)o2)ccc1NC(=O)CC,-87.2*,?,?,?,12.6µM*,?
CC(C)(C)c1cc(CCC(=O)NNC(=O)c2ccco2)cc(C(C)(C)C)c1O,-26.7,0.8%,8.91µM*,-20.3%,-18.6%,-19.2%
CC(=O)N1CCc2cc(Br)cc(S(=O)(=O)CCC(=O)Nc3ccc(C)cc3Cl)c21,-23.0,?,-3.7%[46.1 µM],-20.7%,-15.3%,-15.9%
Cc1ccc(-n2cccn2)c(CN2CCC(CO)(CCc3ccccc3)CC2)c1,-26.4,-4.8%,8.91µM*,-11.7%,-6.3%,-5.0%
COC(=O)C1=C(C)NC(C)=C(C(=O)OC)C(N2C(=O)CCC2=O)C1 (stereo not given),-85.2*,.,.,.,.,.

# Screening data (PubChem BioAssay)
